Laboratory results reported in article PMC7862700, “An all-to-all approach to the identification of sequence-specific readers for epigenetic DNA modifications on cytosine”.

Experiments:
Experiment in all cases: DAPPL (digital affinity profiling via proximity ligation, sequencing); 10 mM Tris-HCl pH 7.5, 50 mM NaCl, 1 mM DTT, 4% glycerol, room temperature, 30 min; GST-TFs on glutathione beads, 16-mer random dsDNA library, 0.1% formaldehyde crosslink after washing; high values mean tight binding
Conditions in all cases: protein: recombinant; tags: N-terminal GST; dsDNA, one strand shown
[1] = biological target: T1, FLI1 (Homo sapiens, UniProt Q01543 1-452)
T1 sequence: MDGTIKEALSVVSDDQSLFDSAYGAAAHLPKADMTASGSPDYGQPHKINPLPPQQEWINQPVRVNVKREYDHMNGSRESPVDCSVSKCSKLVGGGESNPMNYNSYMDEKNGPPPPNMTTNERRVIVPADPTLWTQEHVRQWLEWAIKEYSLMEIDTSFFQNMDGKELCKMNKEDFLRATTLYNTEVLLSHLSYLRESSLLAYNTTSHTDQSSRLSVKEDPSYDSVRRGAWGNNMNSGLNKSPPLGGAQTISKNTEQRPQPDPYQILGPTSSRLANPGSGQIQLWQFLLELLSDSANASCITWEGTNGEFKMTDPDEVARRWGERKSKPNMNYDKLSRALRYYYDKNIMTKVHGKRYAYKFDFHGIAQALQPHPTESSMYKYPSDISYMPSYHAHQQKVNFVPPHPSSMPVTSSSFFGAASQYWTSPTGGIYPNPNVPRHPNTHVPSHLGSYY
Method in brief: (§1)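 Human transcription factors fused to GST were expressed in yeast, captured on glutathione beads, given DNA barcodes and pooled with a GST-only negative control. Pools were incubated with 200 nmole of a 16-mer random double-stranded DNA library in Tris/NaCl/DTT/glycerol buffer at room temperature for 30 min. They were then washed, crosslinked with 0.1% formaldehyde, proximity-ligated (BsaI/T4 ligase, 1 h, 37 °C), PCR-amplified and sequenced on an Illumina NextSeq500. Binding signal is each 6-mer's read frequency for a factor divided by its frequency for the GST control.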

[2] = biological target: ELF1 (Homo sapiens, UniProt P32519 1-619)
Sequence of ELF1 (P32519 whole entry): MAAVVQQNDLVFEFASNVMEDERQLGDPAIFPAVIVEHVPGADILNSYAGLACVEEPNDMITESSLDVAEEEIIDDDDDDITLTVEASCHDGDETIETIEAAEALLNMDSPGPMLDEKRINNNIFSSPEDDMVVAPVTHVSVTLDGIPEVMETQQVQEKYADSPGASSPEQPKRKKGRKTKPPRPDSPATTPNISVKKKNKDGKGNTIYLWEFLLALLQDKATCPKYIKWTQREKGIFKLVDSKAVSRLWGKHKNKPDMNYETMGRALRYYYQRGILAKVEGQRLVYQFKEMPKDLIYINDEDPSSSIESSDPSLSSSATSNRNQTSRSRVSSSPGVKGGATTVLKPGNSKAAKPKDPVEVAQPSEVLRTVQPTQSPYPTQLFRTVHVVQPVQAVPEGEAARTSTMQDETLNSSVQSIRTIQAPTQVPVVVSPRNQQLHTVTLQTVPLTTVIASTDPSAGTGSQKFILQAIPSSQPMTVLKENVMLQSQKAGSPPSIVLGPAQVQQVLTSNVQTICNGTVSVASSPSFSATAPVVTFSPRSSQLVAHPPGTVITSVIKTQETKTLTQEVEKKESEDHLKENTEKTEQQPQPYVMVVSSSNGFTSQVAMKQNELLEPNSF
Method in brief: as §1

[3] = biological target: T2, EHF (Homo sapiens, UniProt Q9NZC4 1-300)
T2 sequence: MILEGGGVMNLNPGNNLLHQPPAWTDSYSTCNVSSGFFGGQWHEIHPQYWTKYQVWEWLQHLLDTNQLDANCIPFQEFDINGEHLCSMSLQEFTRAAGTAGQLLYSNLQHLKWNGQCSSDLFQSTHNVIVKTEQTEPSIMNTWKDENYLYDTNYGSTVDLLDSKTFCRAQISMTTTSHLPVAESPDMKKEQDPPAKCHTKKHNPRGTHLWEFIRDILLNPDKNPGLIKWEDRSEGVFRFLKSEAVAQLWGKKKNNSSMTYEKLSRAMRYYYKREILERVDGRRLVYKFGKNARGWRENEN
Method in brief: as §1

[4] = biological target: SPIB (Homo sapiens, UniProt Q01892 1-262)
Sequence of SPIB (Q01892 whole entry): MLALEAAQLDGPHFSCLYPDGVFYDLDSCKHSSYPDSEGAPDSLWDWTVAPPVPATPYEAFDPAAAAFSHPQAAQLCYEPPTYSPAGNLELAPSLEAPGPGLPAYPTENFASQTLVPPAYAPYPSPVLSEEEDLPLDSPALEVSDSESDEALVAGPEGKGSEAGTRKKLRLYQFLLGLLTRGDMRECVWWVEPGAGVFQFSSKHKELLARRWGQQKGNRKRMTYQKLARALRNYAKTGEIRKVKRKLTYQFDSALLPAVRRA
Method in brief: as §1

[5] = biological target: T3, ELK4 (Homo sapiens, UniProt P28324-2 1-405)
T3 sequence: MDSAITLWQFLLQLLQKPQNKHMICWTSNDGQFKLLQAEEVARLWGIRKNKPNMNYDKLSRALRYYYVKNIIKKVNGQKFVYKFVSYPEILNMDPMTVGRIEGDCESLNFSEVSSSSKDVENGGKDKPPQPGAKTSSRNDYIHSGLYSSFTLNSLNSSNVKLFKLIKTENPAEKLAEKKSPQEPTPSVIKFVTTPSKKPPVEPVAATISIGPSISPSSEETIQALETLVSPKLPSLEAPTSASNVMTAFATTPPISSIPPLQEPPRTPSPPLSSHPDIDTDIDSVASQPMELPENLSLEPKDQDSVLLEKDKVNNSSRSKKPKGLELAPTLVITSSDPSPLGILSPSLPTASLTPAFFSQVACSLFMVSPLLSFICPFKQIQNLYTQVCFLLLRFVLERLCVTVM
Method in brief: as §1

[6] = biological target: T4, ELK1 (Homo sapiens, UniProt P19419 1-428)
T4 sequence: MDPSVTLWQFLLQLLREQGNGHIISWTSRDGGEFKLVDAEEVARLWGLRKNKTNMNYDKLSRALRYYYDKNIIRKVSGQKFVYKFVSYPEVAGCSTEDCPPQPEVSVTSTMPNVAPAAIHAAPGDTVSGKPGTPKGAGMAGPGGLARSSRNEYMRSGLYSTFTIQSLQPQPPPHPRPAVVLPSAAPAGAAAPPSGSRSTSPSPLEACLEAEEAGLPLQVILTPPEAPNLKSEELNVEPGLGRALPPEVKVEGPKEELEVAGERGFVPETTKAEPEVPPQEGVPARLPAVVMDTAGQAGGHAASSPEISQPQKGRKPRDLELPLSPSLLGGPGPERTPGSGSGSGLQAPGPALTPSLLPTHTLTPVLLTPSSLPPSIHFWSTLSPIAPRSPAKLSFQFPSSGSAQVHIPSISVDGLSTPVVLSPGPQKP
Method in brief: as §1

[7] = biological target: T5, GABPA (Homo sapiens, UniProt Q06546 1-454)
T5 sequence: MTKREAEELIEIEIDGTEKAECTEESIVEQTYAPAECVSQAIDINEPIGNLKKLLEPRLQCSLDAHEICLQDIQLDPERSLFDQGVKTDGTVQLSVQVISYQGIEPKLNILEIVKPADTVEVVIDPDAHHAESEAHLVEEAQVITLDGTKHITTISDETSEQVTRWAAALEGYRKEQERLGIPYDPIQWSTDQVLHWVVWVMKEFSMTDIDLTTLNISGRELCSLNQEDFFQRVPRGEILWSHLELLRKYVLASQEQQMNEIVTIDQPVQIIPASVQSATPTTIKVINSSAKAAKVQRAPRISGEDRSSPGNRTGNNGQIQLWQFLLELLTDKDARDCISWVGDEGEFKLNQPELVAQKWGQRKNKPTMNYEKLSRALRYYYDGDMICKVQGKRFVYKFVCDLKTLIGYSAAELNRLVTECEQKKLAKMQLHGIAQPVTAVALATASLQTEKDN
Method in brief: as §1

[8] = biological target: T6, ERG (Homo sapiens, UniProt P11308 1-479)
T6 sequence: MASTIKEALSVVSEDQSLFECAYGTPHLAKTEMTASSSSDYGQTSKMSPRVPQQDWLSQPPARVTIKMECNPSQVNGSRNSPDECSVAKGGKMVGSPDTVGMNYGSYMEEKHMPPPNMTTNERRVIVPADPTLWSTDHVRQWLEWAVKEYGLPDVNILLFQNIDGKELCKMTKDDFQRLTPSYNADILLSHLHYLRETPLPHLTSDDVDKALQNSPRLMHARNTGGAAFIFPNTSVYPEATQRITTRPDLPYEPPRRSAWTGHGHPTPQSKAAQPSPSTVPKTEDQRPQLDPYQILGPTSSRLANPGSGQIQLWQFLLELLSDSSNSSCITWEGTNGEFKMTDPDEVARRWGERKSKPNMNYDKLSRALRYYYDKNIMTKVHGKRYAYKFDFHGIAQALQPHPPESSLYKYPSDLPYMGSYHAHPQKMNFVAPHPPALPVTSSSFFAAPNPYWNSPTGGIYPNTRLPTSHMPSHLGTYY
Method in brief: as §1

[9] = biological target: ELF4 (Homo sapiens, UniProt Q99607 1-663)
Sequence of ELF4 (Q99607 whole entry): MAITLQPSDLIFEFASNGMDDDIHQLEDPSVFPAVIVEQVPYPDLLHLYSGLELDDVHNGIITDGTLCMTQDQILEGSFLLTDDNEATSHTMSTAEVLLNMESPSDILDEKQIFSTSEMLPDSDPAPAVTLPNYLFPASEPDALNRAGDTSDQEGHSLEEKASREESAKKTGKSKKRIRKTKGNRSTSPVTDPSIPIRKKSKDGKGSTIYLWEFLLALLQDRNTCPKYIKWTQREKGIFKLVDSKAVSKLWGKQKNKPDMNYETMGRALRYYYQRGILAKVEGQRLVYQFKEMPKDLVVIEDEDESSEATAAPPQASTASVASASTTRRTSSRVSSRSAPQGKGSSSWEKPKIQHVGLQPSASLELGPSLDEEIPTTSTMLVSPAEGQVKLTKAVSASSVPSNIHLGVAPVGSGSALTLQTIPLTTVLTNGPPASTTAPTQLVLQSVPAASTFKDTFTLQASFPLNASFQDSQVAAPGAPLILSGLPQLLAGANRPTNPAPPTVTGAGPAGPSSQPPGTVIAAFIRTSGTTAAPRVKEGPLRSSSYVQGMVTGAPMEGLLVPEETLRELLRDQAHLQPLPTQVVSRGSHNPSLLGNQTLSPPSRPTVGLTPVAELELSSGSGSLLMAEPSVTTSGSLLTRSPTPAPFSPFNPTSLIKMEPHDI
Method in brief: as §1

[10] = biological target: T7, ETV2 (Homo sapiens, UniProt O00321 1-342)
T7 sequence: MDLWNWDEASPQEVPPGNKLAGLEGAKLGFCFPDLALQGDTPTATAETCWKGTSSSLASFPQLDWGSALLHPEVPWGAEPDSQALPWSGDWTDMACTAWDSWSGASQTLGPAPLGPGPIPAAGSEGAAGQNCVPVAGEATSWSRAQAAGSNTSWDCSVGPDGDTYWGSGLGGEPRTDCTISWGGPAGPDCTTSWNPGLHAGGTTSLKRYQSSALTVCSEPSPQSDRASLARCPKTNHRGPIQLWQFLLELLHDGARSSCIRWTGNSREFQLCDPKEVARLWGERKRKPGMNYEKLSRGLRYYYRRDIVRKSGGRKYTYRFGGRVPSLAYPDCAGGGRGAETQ
Method in brief: as §1

[11] = biological target: ETV1 (Homo sapiens, UniProt P50549 1-477)
Sequence of ETV1 (P50549 whole entry): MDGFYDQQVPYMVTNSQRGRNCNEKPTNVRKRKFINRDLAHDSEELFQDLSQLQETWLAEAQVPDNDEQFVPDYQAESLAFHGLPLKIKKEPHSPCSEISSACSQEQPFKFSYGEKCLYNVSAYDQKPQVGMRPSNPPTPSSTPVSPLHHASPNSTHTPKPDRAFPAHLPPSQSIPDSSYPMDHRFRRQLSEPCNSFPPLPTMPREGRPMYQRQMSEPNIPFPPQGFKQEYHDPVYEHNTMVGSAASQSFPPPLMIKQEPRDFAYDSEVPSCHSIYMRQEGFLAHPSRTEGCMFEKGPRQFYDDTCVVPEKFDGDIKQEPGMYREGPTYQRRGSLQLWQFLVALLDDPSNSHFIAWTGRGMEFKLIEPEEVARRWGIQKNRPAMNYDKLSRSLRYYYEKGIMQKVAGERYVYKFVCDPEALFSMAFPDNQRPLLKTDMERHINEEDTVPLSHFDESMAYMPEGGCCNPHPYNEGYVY
Method in brief: as §1

[12] = biological target: T8, ERF (Homo sapiens, UniProt P50548 1-548)
T8 sequence: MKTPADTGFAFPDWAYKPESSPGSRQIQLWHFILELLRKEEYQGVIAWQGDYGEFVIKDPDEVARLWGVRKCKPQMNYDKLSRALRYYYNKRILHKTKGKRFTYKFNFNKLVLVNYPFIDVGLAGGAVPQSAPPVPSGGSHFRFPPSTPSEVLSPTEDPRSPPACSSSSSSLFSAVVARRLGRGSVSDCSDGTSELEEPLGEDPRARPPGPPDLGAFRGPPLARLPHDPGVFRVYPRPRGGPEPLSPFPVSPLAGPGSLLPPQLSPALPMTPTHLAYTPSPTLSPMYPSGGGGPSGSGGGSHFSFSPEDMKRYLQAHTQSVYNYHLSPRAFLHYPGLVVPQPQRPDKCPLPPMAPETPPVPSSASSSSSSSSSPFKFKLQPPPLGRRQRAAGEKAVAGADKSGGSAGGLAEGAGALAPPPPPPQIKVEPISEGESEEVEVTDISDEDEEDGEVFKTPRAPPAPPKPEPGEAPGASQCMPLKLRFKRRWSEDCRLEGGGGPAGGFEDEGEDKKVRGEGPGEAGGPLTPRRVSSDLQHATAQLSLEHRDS
Method in brief: as §1

[13] = biological target: T9, ETV3L (Homo sapiens, UniProt Q6ZN32 1-361)
T9 sequence: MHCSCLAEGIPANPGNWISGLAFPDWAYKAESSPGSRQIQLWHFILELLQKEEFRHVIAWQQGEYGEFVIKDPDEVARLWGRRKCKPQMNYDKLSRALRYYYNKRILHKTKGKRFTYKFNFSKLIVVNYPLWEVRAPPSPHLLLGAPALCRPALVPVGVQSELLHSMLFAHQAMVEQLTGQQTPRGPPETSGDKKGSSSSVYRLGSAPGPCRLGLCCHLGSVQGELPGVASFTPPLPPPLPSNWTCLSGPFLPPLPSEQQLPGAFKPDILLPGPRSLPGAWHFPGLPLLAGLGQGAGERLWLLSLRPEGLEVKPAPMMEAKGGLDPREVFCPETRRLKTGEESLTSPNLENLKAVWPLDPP
Method in brief: as §1

[14] = biological target: T10, ETS2 (Homo sapiens, UniProt P15036 1-469)
T10 sequence: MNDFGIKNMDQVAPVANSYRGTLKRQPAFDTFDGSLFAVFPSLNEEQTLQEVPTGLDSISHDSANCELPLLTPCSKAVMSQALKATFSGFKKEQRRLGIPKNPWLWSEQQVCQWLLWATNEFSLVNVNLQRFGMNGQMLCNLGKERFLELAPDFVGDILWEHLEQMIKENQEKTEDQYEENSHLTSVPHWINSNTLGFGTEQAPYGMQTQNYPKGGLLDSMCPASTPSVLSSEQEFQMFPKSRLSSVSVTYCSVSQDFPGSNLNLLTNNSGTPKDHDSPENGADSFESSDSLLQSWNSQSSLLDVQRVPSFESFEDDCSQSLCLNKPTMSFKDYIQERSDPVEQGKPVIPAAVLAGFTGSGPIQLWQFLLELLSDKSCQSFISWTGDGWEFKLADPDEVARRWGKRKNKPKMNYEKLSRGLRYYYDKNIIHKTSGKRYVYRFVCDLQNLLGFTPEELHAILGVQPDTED
Method in brief: as §1

[15] = biological target: T11, ETV7 (Homo sapiens, UniProt Q9Y603 1-341)
T11 sequence: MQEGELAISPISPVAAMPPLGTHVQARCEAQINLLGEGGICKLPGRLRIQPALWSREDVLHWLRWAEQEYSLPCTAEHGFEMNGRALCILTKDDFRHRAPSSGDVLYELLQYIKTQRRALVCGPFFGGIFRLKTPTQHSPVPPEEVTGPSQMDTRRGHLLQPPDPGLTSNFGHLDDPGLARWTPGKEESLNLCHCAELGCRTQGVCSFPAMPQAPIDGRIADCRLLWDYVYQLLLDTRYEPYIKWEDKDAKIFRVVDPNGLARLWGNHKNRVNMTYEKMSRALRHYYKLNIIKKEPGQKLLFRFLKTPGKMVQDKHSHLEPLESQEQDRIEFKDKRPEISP
Method in brief: as §1

[16] = biological target: T12, ETV3 (Homo sapiens, UniProt P41162-2 1-143)
T12 sequence: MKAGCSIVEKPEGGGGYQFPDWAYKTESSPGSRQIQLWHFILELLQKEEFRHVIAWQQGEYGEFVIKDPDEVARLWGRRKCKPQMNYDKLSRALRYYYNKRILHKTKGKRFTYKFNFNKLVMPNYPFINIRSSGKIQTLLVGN
Method in brief: as §1

[17] = biological target: ETV6 (Homo sapiens, UniProt P41212 1-452)
Sequence of ETV6 (P41212 whole entry): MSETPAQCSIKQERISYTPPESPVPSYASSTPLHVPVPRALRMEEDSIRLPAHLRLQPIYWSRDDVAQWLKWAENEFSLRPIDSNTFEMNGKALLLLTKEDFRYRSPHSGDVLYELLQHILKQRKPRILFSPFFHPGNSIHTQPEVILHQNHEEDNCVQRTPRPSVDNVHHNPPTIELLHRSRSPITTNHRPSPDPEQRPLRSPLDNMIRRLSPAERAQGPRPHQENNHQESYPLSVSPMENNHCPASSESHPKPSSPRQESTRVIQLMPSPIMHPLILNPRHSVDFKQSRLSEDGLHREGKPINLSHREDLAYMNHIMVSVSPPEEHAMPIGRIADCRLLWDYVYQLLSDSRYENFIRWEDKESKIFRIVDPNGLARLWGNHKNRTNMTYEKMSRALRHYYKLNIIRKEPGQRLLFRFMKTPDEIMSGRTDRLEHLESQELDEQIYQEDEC
Method in brief: as §1

Sequence	binding signal [1]	binding signal [2]	binding signal [3]	binding signal [4]	binding signal [5]	binding signal [6]	binding signal [7]	binding signal [8]	binding signal [9]	binding signal [10]	binding signal [11]	binding signal [12]	binding signal [13]	binding signal [14]	binding signal [15]	binding signal [16]	binding signal [17]
TCGCGT	1.01 fold enrichment (6-mer frequency, TF over GST control)	1 fold enrichment (6-mer frequency, TF over GST control)	1.02 fold enrichment (6-mer frequency, TF over GST control)	1.01 fold enrichment (6-mer frequency, TF over GST control)	1.06 fold enrichment (6-mer frequency, TF over GST control)												
TCAGCT	1.09 fold enrichment (6-mer frequency, TF over GST control)	1.12 fold enrichment (6-mer frequency, TF over GST control)	1.11 fold enrichment (6-mer frequency, TF over GST control)	1.09 fold enrichment (6-mer frequency, TF over GST control)	1.14 fold enrichment (6-mer frequency, TF over GST control)	1 fold enrichment (6-mer frequency, TF over GST control)	1.04 fold enrichment (6-mer frequency, TF over GST control)	1.06 fold enrichment (6-mer frequency, TF over GST control)	1.03 fold enrichment (6-mer frequency, TF over GST control)	1.11 fold enrichment (6-mer frequency, TF over GST control)	1.14 fold enrichment (6-mer frequency, TF over GST control)	1.09 fold enrichment (6-mer frequency, TF over GST control)	1.09 fold enrichment (6-mer frequency, TF over GST control)	1.14 fold enrichment (6-mer frequency, TF over GST control)	1.01 fold enrichment (6-mer frequency, TF over GST control)	1.05 fold enrichment (6-mer frequency, TF over GST control)	1.04 fold enrichment (6-mer frequency, TF over GST control)
